Assay outcomes as filed in PubChem BioAssay.
The list is not random: actives were taken first. Their share in the collection is about 1.6%.
KCNQ2 inh: inhibitors of rat KCNQ2 potassium channel; O88943; CHO-K1 KCNQ2, FluxOR thallium flux, 20 min; active compounds read low; B-score at 10 µM; 1.1% of 310,000 active;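 active = fluorescence ratio B-score at most minus 3 library SDs, with starting brightness B-score within 2 library SDs, cut at about -5.5 in these data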
Target sequence (O88943 whole entry, looked up): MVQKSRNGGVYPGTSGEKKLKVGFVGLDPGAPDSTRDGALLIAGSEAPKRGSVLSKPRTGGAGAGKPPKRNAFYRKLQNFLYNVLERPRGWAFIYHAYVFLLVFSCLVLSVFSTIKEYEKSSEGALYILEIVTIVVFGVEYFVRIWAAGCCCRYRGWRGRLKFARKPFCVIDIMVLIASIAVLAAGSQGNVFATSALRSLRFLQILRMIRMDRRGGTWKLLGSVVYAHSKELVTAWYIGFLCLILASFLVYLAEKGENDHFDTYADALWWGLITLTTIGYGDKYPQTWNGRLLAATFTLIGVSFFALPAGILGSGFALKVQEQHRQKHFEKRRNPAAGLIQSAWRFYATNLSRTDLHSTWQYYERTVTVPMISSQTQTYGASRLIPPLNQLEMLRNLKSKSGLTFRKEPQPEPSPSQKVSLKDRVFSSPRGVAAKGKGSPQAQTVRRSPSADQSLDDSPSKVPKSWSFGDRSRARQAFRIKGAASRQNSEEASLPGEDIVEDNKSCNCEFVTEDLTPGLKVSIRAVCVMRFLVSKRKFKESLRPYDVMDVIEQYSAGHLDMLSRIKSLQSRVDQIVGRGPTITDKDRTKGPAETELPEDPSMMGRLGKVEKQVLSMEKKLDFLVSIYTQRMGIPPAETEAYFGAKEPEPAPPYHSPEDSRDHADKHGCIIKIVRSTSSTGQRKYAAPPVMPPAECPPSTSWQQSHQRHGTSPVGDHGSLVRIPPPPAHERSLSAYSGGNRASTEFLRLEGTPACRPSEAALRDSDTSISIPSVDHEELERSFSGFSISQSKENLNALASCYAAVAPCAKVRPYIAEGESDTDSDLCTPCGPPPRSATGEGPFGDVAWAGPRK
KCNQ2 pot: potentiators of rat KCNQ2 potassium channel; O88943; B-score at 10 µM; CHO-K1 KCNQ2, FluxOR thallium flux fluorescence; active compounds read high; 0.54% of 310,000 active;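 active = fluorescence ratio B-score at least 3 SD of library B-scores, with initial fluorescence B-score within 3 of them, cut at about 5.3 in these data; same plate scores as AID 2156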;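 also: B-score of peak minus minimum over baseline fluorescence ratio after K+ and Tl+ stimulus; positive B-score means potentiation of KCNQ2 with more thallium influx and brighter signal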
* = called active by the depositor; i = inactive; x = no result given.

SMILES	KCNQ2 inh	KCNQ2 pot
Cn1cnc2c(NCc3ccco3)ncnc21	-7*	-7
CCOc1cc(/C=N/NC(=O)CCc2n[nH]c(=O)[nH]c2=O)ccc1O	i	x
COCc1cc(C)n(CC(=O)Nc2cc(C)cc(C)c2)c(=O)c1C#N	i	x
Cc1sc2nc3c(C(=O)N4CCCC4)cc(C(=O)c4ccccc4O)cn3c(=O)c2c1C	-7.1*	-7.1
C/C(=C\C(=S)Nc1ccccc1)Nc1ccc2ccccc2c1	-6.3*	-6.3
COc1c(CC=C(C)C)cc(C2CC(=O)c3c(O)cc(O)cc3O2)cc1CC=C(C)C (centres undefined)	-5.6*	-5.6
CCCCn1c(N)c(N(CC(C)C)C(=O)C2CCCO2)c(=O)[nH]c1=O (centres undefined)	i	x
CCNC(=S)NNc1nnc(-c2ccccc2)c(-c2ccccc2)n1	i	x
N#CCCN1CCN(CCC#N)CC1	i	x
CCOC(=O)COc1nc(-c2ccco2)cc(-c2ccco2)c1C#N	i	x
CC(Oc1ccc(F)cc1)C(=O)Nc1cc(S(=O)(=O)N2CCOCC2)ccc1N1CCCCC1 (centres undefined)	-8.1*	-8.1
COc1ccc(C(=O)CSc2n[nH]c(=O)n2Cc2ccco2)cc1	i	1.2
O=C(NNC1=C(C(=O)C(F)(F)F)CCC1)c1ccccc1O	i	11*
C=C1CCN([C@@H](Cc2ccccc2)C(=O)NCc2ccccc2)S(=O)(=O)c2ccccc21	i	x
CCn1c(SCc2ccccc2)nc2ccccc2c1=O	i	8.2*
Cc1ccc(C(C)NC(=O)c2cccs2)cc1 (centres undefined)	i	1.8
C=C(C)c1ccc(C(C)(C)NC(=O)NCc2ccco2)cc1	i	1.4
COC(=O)CNC(=O)C1CCC(CNS(=O)(=O)c2cccc3nsnc23)CC1 (centres undefined)	i	x
O=C(COC(=O)CCc1ccccc1)Nc1ccc(F)cc1Cl	i	0.48
Cc1cc(Br)ccc1NC(=O)CN(C)C(=O)c1cc(S(=O)(=O)N(C)C)ccc1N1CCCC1	i	0.25
CC(C)OC(=O)c1c(NC(=O)c2ccco2)sc2c1CCCCC2	-6.3*	-6.3
Cc1ccc(C)c(N2CCN(CCCc3ccccc3)CC2)c1	i	x
Cc1cc(C(=O)NC2CC(C)(C)Cc3c2cnn3-c2cccc(F)c2)n(C)n1 (centres undefined)	i	x
CCC1COCCS(=O)(=O)N1Cc1ccc(C)cc1 (centres undefined)	i	1.2
Cn1cccc1/C=C1\Cc2ccccc2C1=O	i	x
SMILES	KCNQ2 inh	KCNQ2 pot
CC(=O)N(CCC(Cc1ccccc1)c1ccc2c(c1)OCO2)Cc1ccc(Cl)cc1 (centres undefined)	-10*	-10
CC(NC(=O)C12CC3CC(CC(C3)C1)C2)c1ccc2c(c1)OCCO2 (centres undefined)	i	3.9
CCC(CC)Nc1ccc(C(CC(N)=O)NC(=O)Cc2cccc3ccccc23)cc1[N+](=O)[O-] (centres undefined)	i	x
c1ccc2c(-c3[nH]ncc3CNCCCn3ncc4ccccc43)cccc2c1	i	0.04
Nc1cccnc1-n1nc(C(F)(F)F)cc1C(F)(F)F	i	1.3
CCC(C)C(NS(=O)(=O)c1ccc(C)cc1)C(=O)N1CCOCCOCCOCC1 (centres undefined)	i	x
CCCCCCCCCCCC1=C(O)C(=O)C=C(O)C1=O	i	0.01
CC(C)c1c(C(=O)N/N=C/c2cccc(OCc3ccc(F)cc3)c2)nnn1-c1nonc1N	i	x
CNS(=O)(=O)c1cnccc1N1CCN(c2cccc(C(F)(F)F)c2)CC1	i	0.18
O=C(NC1=C(Nc2ccc(Cl)cc2)C(=O)c2ccccc2C1=O)c1ccccc1	i	x
NC(=O)COC(=O)c1sc2ccccc2c1Cl	i	0.01
Cc1ccc(S(=O)(=O)N2CCC(C(=O)O)CC2)cc1	i	1.8
O=C(CNC(c1ccccc1)c1ccccc1)Nc1ccccc1-c1ccccc1	-6.3*	-6.3
Cc1nc2nc(SCC(=O)NCCCN3CCCC3)nn2c(C)c1Cc1ccccc1Cl	i	x
c1ccc2c(NCC3CCCO3)nc(N3CCCCC3)nc2c1 (centres undefined)	i	0.09
Cc1ccc(NN2C(=O)C=C(c3ccccc3)C2=O)cc1	i	x
O=C(NNC(=S)Nc1ccc(F)cc1)C1CC1c1ccc(Cl)cc1 (centres undefined)	i	1.7
CCOC(=O)c1cnn(-c2ccccc2)c1-n1cccc1C(=O)C(=O)N(CC)CC	i	0.3
COc1ccc(C(=O)N/N=C2\CCc3ccccc32)cc1OC	i	0.19
CC(C)N(C(=O)CSc1nc2ccccc2n1Cc1ccccc1)C(C)C	i	x
COc1ccc(Cl)cc1NC(=O)CN(C1CCCCC1)S(C)(=O)=O	-5.9*	-5.9
COC(=O)C1=C(C)N(c2cccc(OC)c2)C(=O)/C1=C\c1ccco1	-6.2*	-6.2
Cc1ccc(NC(=O)NC(=O)c2cnccc2C(F)(F)F)c(C)c1	i	0.34
O=C(N/N=C/c1ccccc1O)C(=O)Nc1ccccn1	i	x
COc1ccc(C)cc1NC(=O)C(Sc1nnc(-c2ccncc2)n1-c1ccc(Cl)cc1)c1ccccc1 (centres undefined)	-7.9*	-7.9
SMILES	KCNQ2 inh	KCNQ2 pot
C=CCN(c1cccc(C(F)(F)F)c1)S(=O)(=O)c1cccc(C(=O)OCC(=O)NCCC)c1	i	6.6*
O=C(/C=C/c1ccc(Cl)cc1)N1CCN(c2c(Cl)cccc2[N+](=O)[O-])CC1	i	x
Cc1ccccc1/C=C1\CCCc2ccccc2C1=O	i	x
Cc1cc(Br)ccc1OCC(=O)NNC(=O)Cc1ccccc1	i	0.69
COc1ccccc1CNCc1ccc(C)cc1	i	x
COc1cc(/C=C(/NC(=O)c2ccccc2)C(=O)Nc2ccccc2)c([N+](=O)[O-])cc1OC	-6.6*	-6.6
O=C(c1cc([N+](=O)[O-])ccc1Cl)N1CCN(c2ccc([N+](=O)[O-])cc2)CC1	-6.9*	-6.9
COc1ccc(OC)c(NC(=O)CN(Cc2ccc(F)cc2)C2CCCCC2)c1	-7.9*	-7.9
Cn1c(=NC(=O)COc2ccccc2)sc2ccccc21	i	0.07
CCCCCCn1c(=O)[nH]c2c(c1=O)CCC2	i	0.1
Nc1cccc(-n2cccc2)c1	i	0.93
COC(=O)c1cccnc1NC(=S)NC1CCCCC1	i	7.7*
COc1ccc(CN(C)CC2CCCN(CCc3ccc(Cl)cc3)C2)cc1OC (centres undefined)	i	x
CCCn1c(=O)c(C(=O)NCc2ccc3c(c2)OCO3)c(O)c2ccccc21	-5.9*	-5.9
O=C(Cn1nnc(-c2ccccc2)n1)N1CCCCC1	i	1.5
Cc1cccc(N2CCN(S(=O)(=O)c3c(C)[nH]c(C)c3C(=O)N3CCCCC3)CC2)c1C	-5.9*	-5.9
CC1=NN(C(=O)CSCc2ccccc2)C(O)(c2ccc(Cl)cc2)C1 (centres undefined)	i	x
Cc1c(C(=O)NN2CCCCC2)nn(-c2ccc(Cl)cc2Cl)c1-c1ccc(I)cc1	-9.9*	-9.9
Cc1cc(N2CCCCC2)n2ncc(-c3ccccc3)c2n1	i	x
CC(=O)Nc1ccc(NC(=O)c2ccco2)cc1	i	0.17
